This is a sample that favours compounds with a hit; in the whole collection about 2.4% have one here.
WRN helicase inh: blocks human WRN helicase. Q14191. WRN helicase unwinding, fluorescent forked duplex, kinetic. Potency, µM (top dose mostly 114 µM), usual class: inhibitors. hit rate 0.46% among 360,000. AID 651768; also: nearly all actives have a fitted effect of over 55% in size
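WRN at 20 nM final was preincubated with compound for 15 min at room temperature; reaction started with 100 nM forked duplex oligonucleotide carrying fluorophore and quencher plus 2 mM ATP (final). Unwinding followed kinetically by red fluorescence (ex 525/em 598 nm).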
Pol kappa inh-1: blocks human DNA polymerase kappa activity; Q9UBT6; hit rate 0.53% among 400,000; purified Pol kappa, fluorescent DNA synthesis assay, 10 min; Potency, µM (highest dose often 107 µM), usual class: inhibitors
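Fluorescent qHTS in 1536-well format: enzyme (10 nM) and compound sat 15 min at room temperature before 50 nM substrate (final) was added. Signal taken at 0 and 10 min; no-enzyme buffer wells were negative controls.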
Pol beta inh: inhibitors of human DNA polymerase beta. P06746. Pol beta primer extension/strand displacement, fluorescence kinetic. Potency, µM (highest dose often 114 µM), usual class: inhibitors. hit rate 1.3% among 340,000. AID 485314
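Pol beta (10 nM) was preincubated with compound for 15 min at room temperature. The reaction was then started with 50 nM substrate and read immediately and after a further 10 min at room temperature.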
POLI inh: blocks human DNA polymerase iota activity; Q9UNA4; Pol iota fluorescent replication assay, 10 min; Potency, µM (top dose mostly 115 µM), usual class: inhibitors; hit rate 1% among 390,000; AID 588590
Target sequence (Q9UNA4 whole entry, looked up): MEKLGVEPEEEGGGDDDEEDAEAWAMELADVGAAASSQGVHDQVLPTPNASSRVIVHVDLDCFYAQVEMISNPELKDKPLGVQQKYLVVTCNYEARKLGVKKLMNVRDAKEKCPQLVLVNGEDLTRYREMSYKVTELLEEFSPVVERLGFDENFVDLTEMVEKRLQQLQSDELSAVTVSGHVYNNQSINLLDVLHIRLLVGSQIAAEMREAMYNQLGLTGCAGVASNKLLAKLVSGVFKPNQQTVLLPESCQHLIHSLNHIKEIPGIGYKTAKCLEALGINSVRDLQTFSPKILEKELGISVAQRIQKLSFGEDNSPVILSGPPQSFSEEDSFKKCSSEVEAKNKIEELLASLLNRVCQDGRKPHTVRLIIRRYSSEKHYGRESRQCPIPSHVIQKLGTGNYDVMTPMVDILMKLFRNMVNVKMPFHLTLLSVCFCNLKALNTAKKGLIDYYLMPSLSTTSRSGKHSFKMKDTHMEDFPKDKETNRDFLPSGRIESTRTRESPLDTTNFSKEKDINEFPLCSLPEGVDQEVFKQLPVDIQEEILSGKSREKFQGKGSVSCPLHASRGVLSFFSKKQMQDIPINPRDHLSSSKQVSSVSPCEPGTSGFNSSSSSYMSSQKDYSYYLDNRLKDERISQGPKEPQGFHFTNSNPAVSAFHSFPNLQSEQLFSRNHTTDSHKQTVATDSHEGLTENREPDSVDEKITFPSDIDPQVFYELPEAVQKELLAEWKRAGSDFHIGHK
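Pol iota at 10 nM preincubated 15 min with compounds at room temperature; reaction started with fluorescent substrate, 50 nM final. Fluorescence read kinetically at 0 and 10 min; buffer-only wells as negative control.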
Pol eta inh-1: DNA polymerase eta (human) inhibition; Q9Y253; recombinant Pol eta, fluorescent DNA replication assay; Potency, µM (series often up to 114 µM), actives largely listed as inhibitors; hit rate 1.2% among 390,000; AID 588591
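Fluorescent replication assay: 50 nM final substrate added after a 15 min room-temperature compound preincubation with 10 nM enzyme. Signal taken at 0 min and again at 10 min.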
FEN1 inh-1: inhibitors of human flap endonuclease 1 | P39748 | Recombinant FEN1 flap cleavage, fluorescence, 15 min | Potency, µM (top dose mostly 114 µM), usual class: inhibitors | hit rate 0.35% among 390,000 | AID 588795; also: nearly all actives have a fitted effect of over 65% in size
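FEN1 at 10 nM, compound pretreatment for 15 min (room temperature), 50 nM final substrate to initiate; endpoint reads at 0 and 15 min; DMSO-only plates used as vehicle background.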
PGK validate: validation of Trypanosoma brucei phosphoglycerate kinase inhibitors. shares compounds with Pol kappa inh-1. TbPGK coupled GAPDH assay, Kinase-Glo luminescence. Potency, µM (doses to about 57.5 µM), most hits filed as inhibitors. hit rate 79% among 500. AID 686980; also: nearly all actives have a fitted effect of over 65% in size
POLI cherry-pick: Inhibitors of human DNA polymerase iota, confirmation | shares compounds with Pol kappa inh-1 | Pol iota primer extension, TAMRA/BHQ fluorescence | Potency, µM, hits mostly inhibitors | hit rate 77% among 1,500
Pol kappa inh-2: confirmation of human DNA polymerase kappa inhibitors; purified Pol-kappa, fluorescent strand-displacement substrate; hit rate 76% among 920; shares compounds with Pol eta inh-1; Potency, µM, most hits filed as inhibitors
Pol eta inh-2: Pol eta (human) inhibition, cherry-pick confirmation; hit rate 64% among 2,600; shares compounds with Pol eta inh-1; Potency, µM, actives largely listed as inhibitors; Pol eta primer extension, TAMRA/BHQ fluorescence, 10 min; AID 720502
FEN1 inh-2: FEN1 inhibition, cherry-pick retest. shares compounds with FEN1 inh-1. FEN1 flap cleavage, TAMRA/BHQ2 fluorogenic DNA substrate. Potency, µM, usual class: inhibitors. hit rate 79% among 880. AID 720498; also: nearly all actives have a fitted effect of over 60% in size
Numbers stand for hits; . = inactive; ? = inconclusive; / = not tested or not shown; [ ] = dose if it differs, or a comment. Calls follow the shape of the dose curve; as a rule, active = well fitted curve in the direction sought with a large enough effect; inconclusive = small, poorly fitted or top-dose-only effect, or another doubt; inactive = no such curve, though single readings can be large; an effect the other way counts as inactive or inconclusive.

SMILES	WRN helicase inh	Pol kappa inh-1	Pol beta inh	POLI inh	Pol eta inh-1	FEN1 inh-1	POLI cherry-pick	Pol eta inh-2	FEN1 inh-2	others
O=C(O)C(c1ccccc1)N1C(=O)/C(=C\c2ccc(O)c(O)c2)SC1=S (centres undefined)	31.6µM	7.08µM	3.98µM	?	3.16µM	?	15	4.78	30.1	Pol kappa inh-2=2.67
N#CC(C#N)=C1C=C2C=C(N3CCCCCC3)CCC2CC1 (centres undefined)	15µM	?	39.8µM	44.7µM	50.1µM	?	42.3	16.9	67.5
Oc1ccc(/C=N/Nc2ccc(Cl)nn2)c(O)c1O	?	?	17.8µM	?	10µM	?	16.8	30.1	37.9
N#Cc1cccc(NC(=O)N2CC[C@@]3(CCCN(S(=O)(=O)c4ccccc4)C3)C2)c1	/	.	/	/	/	/	/	/	/
O=C1NC(=O)/C(=C/c2ccc(-c3cccc([N+](=O)[O-])c3)o2)S1	32µM	.	.	?	22µM	?	/	?	?	PGK validate=18µM
Cc1nc2ccccc2c(=O)n1/N=C/c1ccc(O)c(O)c1O	3µM	?	1.6µM	?	2.8µM	?	1.7	2.7	11
O=S(=O)(O)c1cc(O)c(N=Nc2ccc(O)cc2O)c2ccccc12	40µM	20µM	/	/	10µM	35µM	19	38	85	PGK validate=23µM;Pol kappa inh-2=34
O=C1NN(c2ccc(Cl)cc2)C(=O)/C1=C\c1ccc(-c2cccc(C(=O)O)c2)o1	?	20µM	10µM	8.9µM	4.5µM	50µM	21	17	67
CCCCOc1ccc(C(=O)N(Cc2ccco2)Cc2ccco2)cc1	/	.	22µM	?	32µM	.	67	54	/	Pol kappa inh-2=15
CCCc1cc(=O)oc2cc(OCC(=O)NCc3cccs3)ccc12	.	.	.	.	.	.	/	/	/
COC(=O)c1cc2c(C)c(C)c3ccccn3c-2c1C(=O)OC	.	.	.	?	?	.	/	/	/
Cc1cccc(NC(=O)CSc2nc3ccc(NC(=O)COc4ccc(Cl)cc4)cc3s2)c1	/	.	.	.	.	.	/	/	/
CCN(C)c1ccc(/C=C/c2ccnc3ccccc23)cc1	/	.	/	?	/	.	/	/	/
Cc1cccc2c(N=NC(=O)c3ccc(NS(=O)(=O)c4cccs4)cc3)c(O)[nH]c12	20µM	?	/	?	11.2µM	?	16.8	19	33.8
CC(=O)Nc1sc2c(c1-c1nc3ccccc3s1)CCN(C(C)C)CC2	/	/	/	/	/	/	67	/	23.9
CC(=O)Nc1ccc(-n2nnnc2SCC(=O)Nc2cccc(NC(=O)c3ccco3)c2)cc1	.	.	?	28.2µM	?	?	53.2	?	?
O=C(NNC(=O)c1ccc([N+](=O)[O-])o1)c1ccccc1	.	.	.	.	.	.	/	/	/
C[C@@H]1C[C@H]2[C@@H]3CCC4=CC(=O)C=C[C@]4(C)[C@@]3(F)C(O)C[C@]2(C)[C@@]1(O)C(=O)CO (some centres undefined)	/	.	/	.	/	.	/	/	/
N#C/C(=C\c1cc(O)c(O)c(O)c1)C(N)=O	.	.	?	?	.	?	18.9	67.5	13.5
Cc1cc2[nH]c3c(c[n+](C)c4ccccc34)c2cc1C	.[11.6 µM]	25.1µM	1.26µM	4.47µM	?	?	15	/	3.79
CC(SCc1cc(=O)n2c([nH]c3ccccc32)c1C#N)C(=O)O (centres undefined)	?	?	.	?	?	.	/	?	/
O=C(NCCc1ccccc1)C1CCN(Cc2cc3ccccc3n2Cc2ccccc2)CC1	/	.	.	.	.	.	/	/	/
O=C(O)/C=C/c1cccnc1	.	.	.	.	.	.	/	/	/
NS(=O)(=O)c1ccc(N=Nc2c(=O)[nH]n3c(=O)c4c([nH]c23)CCCC4)cc1	.	.	.	.	.	?	/	/	/
CC1Cc2ccccc2C[N+]1(C)CC(=O)c1cccc([N+](=O)[O-])c1 (centres undefined)	/	.	/	.	/	.	/	/	/
SMILES	WRN helicase inh	Pol kappa inh-1	Pol beta inh	POLI inh	Pol eta inh-1	FEN1 inh-1	POLI cherry-pick	Pol eta inh-2	FEN1 inh-2	others
COc1cc(/C=C2\SC(=Nc3ccc(Cl)c(C(=O)O)c3)NC2=O)c(Br)c(Br)c1O	?	39.8µM	8.91µM	22.4µM	17.8µM	25.1µM	67	?	37.9	Pol kappa inh-2=8.44
COC(CNC(=O)c1cccnc1)OC	.	.	.	.	.	.	/	/	/
O=C(O)c1cccc2[nH]c(C(F)(F)F)nc12	.	.	.	.	.	.	/	/	/
Cc1cc(C)c(S(=O)(=O)/N=C2/C=C(Sc3ncn[nH]3)C(=O)c3ccccc32)cc1C	22.4µM	?	79.4µM	1µM	12.6µM	50.1µM	16.8	23.9	33.8
O=C1C=CC(=O)c2c(O)c(N3CCN(CCO)CC3)c(Cl)c(O)c21	31.6µM	22.4µM	/	5.62µM	1.78µM	?	3.36	16.9	75.7	Pol kappa inh-2=16.8
O=C(Nc1cccc(O)c1)c1ccc2c(c1)C(=O)N(Cc1ccco1)C2=O	.	.	?	?	.	.	/	/	/
CCc1ccc2oc(C(=O)N(Cc3cccc(Cl)c3)Cc3ccco3)c(C)c2c1	/	.	.	.	.	.	/	/	/
CN(C)c1ccc(-c2nc(-c3ccncc3)no2)cc1[N+](=O)[O-]	/	.	.	.	.	.	/	/	/
O=C(O)CCC(=O)Nc1ccccc1N1CCOCC1	.	.	.	.	.	.	/	/	/
C[C@@H]1O[C@@H](Oc2c(-c3cc(O)c(O)c(O)c3)oc3cc(O)cc(O)c3c2=O)[C@H](O)[C@H](O)[C@H]1O	.	1.7µM	?	50µM	?	2.2µM	?	/	3

Compound activity from PubChem.
